Assay outcomes from PubChem.
FMDV antiviral – foot and mouth disease virus antiviral activity. AID 1159524. FMDV antiviral cell-based qHTS. Potency, µM (top dose mostly 57.9 µM), hits mostly inhibitors. actives 1.2% (n = 410,000); calls by dose curve; tested in HEK293T cells; note: read-out not given here; nearly all actives have a fitted effect of over 45% in size
VACV mCherry inh – vaccinia inhibition (mCherry reporter); Potency, µM (doses to about 36.5 µM), actives largely listed as inhibitors; Vaccinia virus mCherry reporter infection, fluorescence; actives 0.63% (n = 310,000); calls by dose curve; tested in A549 cells; note: nearly all actives have a fitted effect of over 35% in size
LASV entry inh – Lassa virus entry inhibition; actives 1.2% (n = 300,000); Lassa virus pseudotype entry inhibition, cell reporter; Potency, µM (doses to about 37.9 µM), hits mostly inhibitors; calls by dose curve; tested in HEK293 cells; note: nearly all actives have a fitted effect of over 50% in size
Vaccinia Venus – inhibitors of vaccinia virus (Venus reporter). actives 0.46% (n = 330,000). Potency, µM (top dose mostly 36.5 µM), usual class: inhibitors. Vaccinia virus Venus reporter expression, fluorescence; calls by dose curve; tested in A549 cells; note: nearly all actives have a fitted effect of over 30% in size
HCMV inh – human cytomegalovirus inhibition. actives 4.5% (n = 410,000). activity change, negative = inhibition, % at 57.5 µM. HFF cells, HCMV-luciferase reporter, 72 h; active compounds read low. AID 1259415; in the data active = activity change below about -60%; inconclusive = no clear call, values can overlap the other calls; inactive = above about -39%
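Inhibition of viral replication was scored as loss of reporter luminescence in HFFs infected with HCMV-luciferase (MOI 1 PFU/cell) for 72 h; compounds tested at 2 doses, normalized to buffer and Salinomycin controls.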
MARV entry inh – Marburg virus entry inhibition. Marburg virus pseudotyped entry inhibition, cell reporter. actives 1.8% (n = 300,000). AID 540276. Potency, µM (series often up to 37.8 µM), usual class: inhibitors; calls by dose curve; tested in HEK293 cells
Numbers stand for hits; 0 = inactive; ? = inconclusive; - = no result shown; + = active, no number. The list is not random: actives were taken first. Their share in the collection is about 6.5%.

SMILES	FMDV antiviral	VACV mCherry inh	LASV entry inh	Vaccinia Venus	HCMV inh	MARV entry inh
COc1cccc(-n2nnnc2S(C)(=O)=O)c1	?	?	8.9µM	?	-	?
Cc1cc(OCCOCCNCc2ccccc2)ccc1C(C)C	0	-	-	-	0	-
COCCN(C(=O)CSc1nnc(-c2ccc(C)c(C)c2)o1)c1c(N)n(CC(C)C)c(=O)[nH]c1=O	0	?	0	?	0	0
CCC1CSC(=Nc2ccc(C)cc2)N1C(=O)CN1C(=O)NC2(CCCC2)C1=O (stereo not given)	0	?	10µM	?	0	?
Cc1ccc(NC(=O)CSc2nnc3c(n2)[nH]c2ccccc23)cc1	0	0	0	0	0	0
O=C(CN1C(=O)S/C(=C\c2ccccc2F)C1=O)NC1C=CS(=O)(=O)C1 (stereo not given)	0	-	-	-	-63	-
Oc1cc(O)c(/C=C/c2ccnc3ccccc23)c(O)c1	-	0	-	0	-	-
CC=COC(=O)N[C@@H](c1cccc(C)c1)[C@]1(C(=O)OCC)CCCC1=O	-	-	-	-	-	0
CCN1C(C(=O)c2ccccc2)=C(OC(=O)c2ccc(Cl)cc2)c2ccccc2S1(=O)=O	0	0	0	0	-77	0
Cn1cnc(S(=O)(=O)N2CCCCN3[C@H](CO)[C@H](c4ccc(C#CC5CC5)cc4)[C@@H]3C2)c1	-	-	-	-	0	-
COc1ccc(C2=CC(=O)N(CCC(N)=O)C2)cc1	-	-	-	-	0	-
O=C(Nc1ccncc1)c1cccc(S(=O)(=O)N2CCc3ccccc32)c1	?	0	0	0	-77	?
O=C1/C(=C/C=C/c2ccccc2)Oc2c1ccc(O)c2CN1CCN(CCO)CC1	0	-	-	-	0	-
COc1ccc(OC)c(NC(=O)Cn2c(=O)cc(C)c3c(C)nn(-c4cccc(Cl)c4C)c32)c1	0	?	0	?	?	-
Cn1nnnc1Sc1ncnc2scc(-c3ccc(C#N)cc3)c12	28µM	-	-	-	-94	-
Cc1cc(C)c(NC(=O)Cn2c(=O)n(CC3CCCO3)c(=O)c3ccccc32)c(C)c1 (stereo not given)	0	0	0	0	0	0
Cc1ccc(Cl)cc1NC(=O)CSc1nc2ccccc2c2nc(-c3ccccc3)nn12	0	0	?	0	0	-
O=C1C=CC(O)(c2cc(=O)c3c(O)cc(O)cc3o2)C=C1	18µM	11µM	?	?	-96	?
C=C1CCC[C@]2(C)C[C@H]3OC(=O)C(CNC(CC)CO)[C@H]3CC12 (stereo not given in full)	0	7.1µM	0	7.1µM	0	0
CCOC(=O)/C(=N\Nc1ncnc2ccccc12)c1ccc(C)cc1	?	0	1.1µM	0	0	?
Cc1ccsc1/C=N/NC(=O)c1ccncc1	0	0	0	0	0	0
CCN(CC)CCn1c2ccccc2c2cnc(N=CN(C)C)c(C#N)c21	0	-	?	?	-94	?
COc1cccc(NC(=O)N[C@H]2CC[C@@]34CCCN3C(=O)CCC[C@H]4C2Cc2ccccc2)c1 (stereo not given in full)	-	-	-	-	0	-
CC(=O)c1cccc(-c2ccc3c(c2)C(C)(Cc2ccccc2C#N)C(=O)N3)c1 (stereo not given)	0	0	-	0	-66	-
COc1ccc(NC(=O)c2cc(-c3ccccc3)nc3c2cnn3C(C)C)cc1	40µM	-	-	-	0	-
SMILES	FMDV antiviral	VACV mCherry inh	LASV entry inh	Vaccinia Venus	HCMV inh	MARV entry inh
Cc1ccc(NC(=O)c2cc(S(=O)(=O)N3CCOCC3)cs2)cc1	?	0	0	0	0	0
O=C1NC(Cc2ccc(O)cc2)c2nc3cc(F)ccc3c(=O)n2-c2cc3ccccc3cc21 (stereo not given)	0	0	-	?	0	-
CCS(=O)(=O)N1CCc2cc(C(=O)Nc3cc(C(F)(F)F)ccc3Cl)ccc21	0	0	0	0	0	0
C[C@H]1CN(Cc2ccccc2)C(=O)[C@H]1CC(=O)Nc1ccccc1	-	-	0	-	-	-
O=C(NC1CC2CCCC(C1)N2Cc1ccccc1)c1cccc(Cl)c1 (stereo not given)	0	0	0	0	0	1.26µM
COc1cccc(C2CC(c3cccc(NS(C)(=O)=O)c3)=NN2C(=O)c2ccccc2)c1OC (stereo not given)	0	0	14µM	0	-73	?
CC1=C(C(=O)Nc2cccnc2)C(c2cccc(F)c2)n2nc(SCc3ccccc3F)nc2N1 (stereo not given)	0	0	0	0	0	0
O=C(CSc1nc2c([nH]c3ccccc32)c(=O)n1-c1ccccc1)Nc1ccc2c(c1)OCO2	0	0	0	0	0	-
c1ccc2cc(CC3=NCCN3)ccc2c1	0	-	0	0	0	?
CCOc1ccccc1N1CCN(C(=O)c2ccc(Cl)c(S(=O)(=O)N3CCCCC3)c2)CC1	32µM	0	?	0	0	?
Cc1ccc(NC(=O)COc2ccc(-c3nn(C)c(=O)c4ccccc34)cc2)cc1	?	?	0	?	0	0
O=[N+]([O-])c1ccc(Cl)cc1Sc1nc2ccccc2o1	0	0	0	0	0	0
O=C(NC1CCN(Cc2ccccc2)CC1)c1ccccc1Cl	0	-	-	-	0	-
Cc1ccc(O)c(NC(=O)CSc2n[nH]c(-c3ccccc3)n2)c1	?	-	-	-	-82.9	-
CSc1cccc(NC(=O)CN2C(=O)COc3ccc(S(=O)(=O)N4CCC(C)CC4)cc32)c1	0	0	0	0	0	-
CN(C)c1cccc(Nc2cc3[nH]c(-c4cccc(F)c4)cc3cn2)c1	-	-	-	-	0	-
CCOc1ccc(-c2nonc2NC(=O)c2oc3ccc(Br)cc3c2C)cc1	0	0	?	0	-96	0
COC(=O)c1cc(=O)n(Cc2ccc3c(c2)OCO3)c(=Nc2ccc(F)c(Cl)c2)s1	?	0	-	0	0	0
CCOC(=O)C1(Cc2ccccc2C(F)(F)F)CCN(C2CCSC2)CC1 (stereo not given)	0	0	0	0	?	0
O=C(COC(=O)c1cc(F)c(F)cc1Cl)NC1CCCCCC1	0	0	-	0	0	-
COc1cc(Cl)cc(/C=N\NC(=O)c2ccc3c(c2)OCO3)c1O	0	?	-	?	-60.4	-
COC(=O)/C(C#N)=C1\SC=C(C)N1c1ccccc1	-	-	-	-	-	0
O=C1C=C(c2cccc3c2Oc2ccccc2S3)C[C@@H](c2ccc3c(c2)OCO3)C1	-	-	-	-	0	-
CCOC(=O)N1CCc2c(sc(NCc3ccc(OCC)cc3)c2C(=O)Nc2ccc(OC)cc2OC)C1	?	0	?	0	-80	-
COc1ccccc1C1CN(Cc2cnn(C)c2)Cc2ccccc2O1 (stereo not given)	0	0	-	0	-	-
SMILES	FMDV antiviral	VACV mCherry inh	LASV entry inh	Vaccinia Venus	HCMV inh	MARV entry inh
Cc1cc(N2CCN(Cc3nc(-c4ccc(Cl)cc4)oc3C)CC2)cc(C)n1	0	0	?	?	?	4µM
O=C(NCCN1C(=O)S/C(=C\c2ccc(Cl)c(Cl)c2)C1=O)c1cnccn1	0	0	0	0	-66	0
CC(C)C[C@H](N)c1nnc(S(=O)(=O)Cc2ccc(F)cc2)o1	22µM	-	?	0	-	?
Cc1ccccc1CS(=O)(=O)c1nnc([C@H](Cc2ccccc2)NC(=O)OC(C)(C)C)o1	28µM	0	?	0	0	?
O=C(Nc1ccc(-c2csc(-c3ccccc3)n2)cc1)c1ccccc1Cl	-	?	0	?	-67	?
COc1ccc(C(CNC(=O)Cc2ccc(-c3ccccc3)cc2)N(C)C)cc1 (stereo not given)	0	?	0	0	0	11.2µM
COc1ccccc1CNc1nc(NCc2cccc(OC)c2OC)c2sccc2n1	40µM	0	-	0	-83	-
Cc1ccc2cccc(NS(=O)(=O)c3ccccc3)c2n1	?	0	?	0	-80.0	1.41µM
Cc1c(Nc2cc(Cl)c3nonc3c2[N+](=O)[O-])c(=O)n(-c2ccccc2)n1C	14µM	?	?	28µM	0	?
